Test results: publication PMC4336329 (PLoS ONE, 2015)
The whole screen tested about 310,000 compounds, of which about 14,000 (4.5%) showed an effect of 50% or more. The effect is printed as a negative number. The sample as a whole holds a higher share of strong results than the screen did.

biological target: human ether-à-go-go-related gene (hERG) potassium channel (human, UniProt Q12809); test: primary screen, population patch clamp on CHO cells stably expressing hERG; higher = less effect of the substance
Sequence (Q12809 whole entry, looked up): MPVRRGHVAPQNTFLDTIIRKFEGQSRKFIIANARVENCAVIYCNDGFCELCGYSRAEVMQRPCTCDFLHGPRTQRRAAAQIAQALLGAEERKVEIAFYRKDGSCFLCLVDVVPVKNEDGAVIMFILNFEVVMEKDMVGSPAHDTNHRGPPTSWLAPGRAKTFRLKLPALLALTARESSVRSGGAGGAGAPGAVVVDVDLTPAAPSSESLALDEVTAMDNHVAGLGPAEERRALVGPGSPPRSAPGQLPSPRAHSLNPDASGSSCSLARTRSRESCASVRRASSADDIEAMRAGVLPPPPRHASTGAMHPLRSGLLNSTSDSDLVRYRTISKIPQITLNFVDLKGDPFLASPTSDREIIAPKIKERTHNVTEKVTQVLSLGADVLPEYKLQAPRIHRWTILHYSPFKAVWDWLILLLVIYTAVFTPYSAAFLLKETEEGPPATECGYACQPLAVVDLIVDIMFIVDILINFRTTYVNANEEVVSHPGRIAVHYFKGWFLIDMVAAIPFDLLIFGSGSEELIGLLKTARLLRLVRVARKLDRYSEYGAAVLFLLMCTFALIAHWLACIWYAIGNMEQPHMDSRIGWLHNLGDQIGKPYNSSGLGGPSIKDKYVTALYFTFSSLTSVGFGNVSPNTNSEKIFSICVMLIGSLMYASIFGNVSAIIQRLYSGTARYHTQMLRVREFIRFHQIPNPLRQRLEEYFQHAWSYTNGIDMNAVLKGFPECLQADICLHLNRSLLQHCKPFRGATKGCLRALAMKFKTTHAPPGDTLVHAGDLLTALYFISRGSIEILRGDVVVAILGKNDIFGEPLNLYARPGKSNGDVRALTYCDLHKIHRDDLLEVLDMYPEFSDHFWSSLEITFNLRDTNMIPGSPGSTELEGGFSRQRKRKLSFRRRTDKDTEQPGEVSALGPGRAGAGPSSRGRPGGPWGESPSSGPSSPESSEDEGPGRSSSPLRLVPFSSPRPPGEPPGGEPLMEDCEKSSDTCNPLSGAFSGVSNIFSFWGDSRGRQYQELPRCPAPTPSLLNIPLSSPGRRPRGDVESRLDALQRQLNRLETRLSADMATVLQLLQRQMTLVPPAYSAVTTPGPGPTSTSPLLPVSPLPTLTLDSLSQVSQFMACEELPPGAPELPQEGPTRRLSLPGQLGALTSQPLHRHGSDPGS
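Also: peak tail current of the secondary pulse compared with the same well before compound.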

Row | SMILES | hERG current change (%, negative = inhibition) at 10uM
1 | COc1ccc(Nc2c3c(nc4ccccc24)CCC3)c(OC)c1 | -64.7%
2 | Cc1ccc(C(=O)N/N=C2\SCC(=O)N2c2cc(C)ccc2C)cc1 | 8.16%
3 | Cc1ccc(Cn2c(C)c3cnn(CC(=O)NC4CCCC4)c(=O)c3c2C)cc1 | 7.2%
4 | COc1ccc(OC)c(Nc2nc(NCc3ccco3)c3ccccc3n2)c1.Cl | -12.2%
5 | CC[C@H](C)[C@@H](NC(=O)O[C@@H]1C(=O)c2cc(OC)ccc2O[C@H]1c1ccc(OC)c(Br)c1)C(=O)OC | -1.62%
6 | CCN1CCN(C(c2ccccc2)c2nnnn2Cc2ccccc2)CC1.Cl (centres unmarked) | -27.4%
7 | O=C(O)CCC(=O)N1CCN(S(=O)(=O)c2ccc3ccccc3c2)CC1 | 25.6%
8 | CC(C)Cc1nnc(NC(=O)CCC(=O)N2CCC(C)CC2)s1 | 0.442%
9 | CC1CCN(C(=O)CSc2nnc(-c3ccc(S(=O)(=O)N4CCOCC4)cc3)n2C)CC1 | -4.38%
10 | COc1cc(/C=N/NC(=O)c2cccc(NC(=O)c3ccccc3C)c2)ccc1O | -48.4%
11 | Cc1ccc(S(=O)(=O)N2CCC(C(=O)OCC(=O)N3CCC(C)CC3)CC2)cc1C | 7.85%
12 | CC(=O)N1CCN(C(=S)NCCc2ccccc2)CC1 | -4.66%
13 | Cc1nn(Cc2nnc(SCC(=O)Nc3cccc(C(F)(F)F)c3)n2C)c(C)c1[N+](=O)[O-] | -57.7%
14 | O=C(c1cccc(Cl)c1)N1CCN(Cc2ccccc2)CC1 | -8.35%
15 | COc1cc(/C=C/C(=O)NCc2cccnc2)cc(OC)c1OC | 0.841%
16 | Cc1ccc([N+](=O)[O-])c(OCCN2CCNCC2)c1.O=C(O)C(=O)O | -14.6%
17 | Cc1ccsc1C(=O)NNC(=O)COc1ccccc1Cl | 16.9%
18 | O=C(NCCc1cccs1)c1ccc(CS(=O)Cc2ccc(Cl)cc2)o1 (centres unmarked) | -20.4%
19 | Cc1ccc(NC(=O)COC(=O)C2CC3C=CC2C3)cc1S(=O)(=O)N1CCCCC1 (centres unmarked) | -7.32%

Row | SMILES | hERG current change (%, negative = inhibition) at 10uM
20 | O=[N+]([O-])c1ccc(N2CCCCC2)c2ncccc12 | -23.7%
21 | Cc1ccc([N+](=O)[O-])cc1NC(=O)CSc1nnc(C)n1CC1CCCO1 (centres unmarked) | -14.6%
22 | Cc1ccc(-n2nnnc2SCC(=O)N2CCCCC2)cc1 | -3.3%
23 | O=C(N/N=C/c1cccc([N+](=O)[O-])c1)C1CC(=O)N(c2ccc(Br)cc2)C1 (centres unmarked) | -46.6%
24 | CSc1nc(N)nc(SCCS(=O)(=O)c2ccc(Cl)cc2)c1C#N | -3.5%
25 | COc1ccc(NC(=O)Nc2c(C)n(C)n(-c3ccccc3)c2=O)cc1 | -18.6%
26 | O=C(c1ccc(OC2CCN(Cc3ccccc3O)CC2)cc1)N1CCCCC1 | 3.29%
27 | Cc1[nH]c2ccc(C(=O)N3CCN(c4ccccn4)CC3)cc2c1C | -2.92%
28 | O=C(NCc1ccco1)c1ccccc1NC(=O)C1CC(=O)N(c2ccc(Cl)cc2)C1 (centres unmarked) | -78.4%
29 | COCCCNC(=O)Cn1nc(-c2ccccc2OC)ccc1=O | 18%
30 | CC1N=C2c3ccccc3N=C(SCc3cc(=O)n4cc(Cl)ccc4n3)N2C1=O (centres unmarked) | -63.6%
31 | COc1ccc(C(=O)N2CCC(n3nnc4cc(F)ccc43)CC2)cc1OC | -61.6%
32 | CCC(C)(C)C1CCc2c(sc(NC(=O)c3ccccc3C(=O)O)c2C#N)C1 (centres unmarked) | 10.3%
33 | CCOC(=O)c1c(CN2CCOCC2)n(-c2ccccc2)c2cc(Br)c(O)cc12.Cl | -7.35%
34 | Cc1cccc(C(=O)NCC(=O)OCC(=O)N(C)CC(=O)Nc2ccccc2Cl)c1 | -40.5%
35 | CCC1(c2ccc(C)cc2)NC(=O)N(CC(=O)Nc2cccc(S(=O)(=O)N3CCCC3)c2)C1=O (centres unmarked) | 0.0785%
36 | COc1ccc(N2CCN(C(=O)CCNC(=O)c3ccc(Br)cc3)CC2)cc1 | -20.2%
37 | CCN(CC(=O)Nc1cccc(OC)c1)C(=O)c1cccc(S(=O)(=O)N2CCc3ccccc32)c1 | -1.63%
38 | COCC(=O)N1CCC(Oc2ccc(C(=O)NC(C)c3csc(C)n3)cc2)CC1 (centres unmarked) | 10.4%

Row | SMILES | hERG current change (%, negative = inhibition) at 10uM
39 | Cc1cccc(NC(=O)CSCC(=O)Nc2ccccc2N2CCCC2)c1 | -90%
40 | CCOC(=O)c1c(CN(C)C)n(-c2ccccc2)c2cc(Br)c(OC)cc12 | -58.6%
41 | COc1cnc(-c2ccccn2)nc1Oc1ccccc1 | -72.8%
42 | O=C(COC(=O)c1cc([N+](=O)[O-])ccc1N1CCOCC1)c1ccc(F)cc1 | -55.9%
43 | CCn1c(SCC(=O)Nc2nncs2)nnc1-c1ccco1 | 17.2%
44 | Cl.O=C(NC1CCN(Cc2ccccc2)CC1)c1cccc(OC(F)F)c1 | -74.1%
45 | CC1CC(C)CN(CC(O)COCc2ccccc2)C1.Cl (centres unmarked) | -7.79%
46 | COC(=O)[C@H](Cc1ccccc1)NC(=O)N1CCN(Cc2ccccc2)CC1 | -58.6%
47 | CCOc1ccccc1C(=O)NC1CC2CCCC(C1)N2Cc1ccc(C)cc1 (centres unmarked) | -65.2%
48 | Cc1csc(C(C#N)C(=O)c2cc3ccccc3o2)n1 (centres unmarked) | -7.89%
49 | O=C(NC12CC3CC(CC(C3)C1)C2)C12CC3CC(C1)CC(n1cnc(Cl)n1)(C3)C2 | 2.42%
50 | Cc1ccc(S(=O)(=O)C(C#N)c2nc3ccccc3nc2OC(C)C)cc1 (centres unmarked) | -5.65%
51 | C/C=C\C=C\C(=O)Nc1cccc(C2=NOC3(C2)C[C@@H](C(N)=O)N(C(=O)C(c2ccccc2)c2ccccc2)C3)c1 (some centres unmarked) | 0.545%
52 | COC(=O)[C@@]12CCCN1[C@H](c1ccc(-c3ccccc3)cc1)[C@@H]1C(=O)N(C)C(=O)[C@@H]12.O=C(O)C(F)(F)F | -6.67%
53 | CCN(CC)CCCNC(=O)c1cc(-c2ccc(O)cc2)on1 | -37.3%
54 | O=C(Nc1ccc(F)cc1)Nc1ccc2ccccc2n1 | 14.2%
55 | COc1cc(C)nc(N2CCCC(C(=O)Nc3cc(Cl)ccc3OC)C2)n1 (centres unmarked) | 9.96%
56 | CCN(CC(=O)NCc1cccs1)C(=O)c1cccc(S(=O)(=O)NC)c1 | -12.2%
